This passage reports cell viability results from the supplement of paper PMC10981050.

Molecules are shown by their SMILES. Where “and” joins values, the source holds several entries; their conditions need not be identical. Identical values can stand only once. Counter-ions that a name gives are not always drawn.

Holding throughout (assay): cell viability relative to vehicle control; higher = less cytotoxic
What all share (conditions): 10 µM

Experiment [1] relates to K562. A digest of the protocol:
(§1)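 Screening covered the Selleck bioactive, kinase and epigenetic probe libraries, less identity-inconsistent compounds, on CRISPR-edited mutant clones and isogenic wild-type clones of four leukaemia lines. Cells, at 2000 per well in 50 µL medium, received a single 10 µM acoustically dispensed dose. After 48 h the supernatant was removed and CellTiter-Glo luminescence was read. Viability was analysed in Genedata Screener as percent of the on-plate vehicle control.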

The test system of experiment [2] is MARIMO. In outline: as §1
For experiment [3], the system named is MOLM14. A digest of the protocol: as §1
Experiment [4] deals with OCI-AML2. A digest of the protocol:
as §1

In general, cell viability refers to a read-out of living cells in per cent, often relative to untreated cells. `O=C1NC(=O)/C(=C/c2ccc(-c3ccc(F)cc3O)o2)S1`: the cell viability in experiment [1] (SRSF2 genotype: SRSF2 P95H/wt) is 94.7% and 95.1%; in experiment [1] (SRSF2 genotype: SRSF2 wt/wt), 88.4%; in experiment [2] (SRSF2 genotype: SRSF2 P95H/wt) it was 75.9%; in experiment [2] (SRSF2 genotype: SRSF2 wt/wt) it was 79.2%; in experiment [3] (SRSF2 genotype: SRSF2 P95H/wt), 89.3%; in experiment [3] (SRSF2 genotype: SRSF2 wt/wt), 100%. Also, the figures for the cell viability in experiment [4] (SRSF2 genotype: P95H/wt) and in experiment [4] (SRSF2 genotype: wt/wt) were 62.3% and 59%, respectively.
As to `CN(C)C(=O)CCSC(SCCC(=O)O)c1cccc(/C=C/c2ccc3ccc(Cl)cc3n2)c1` (stereo not given), the cell viability is 102% and 103% in experiment [1] (SRSF2 genotype: SRSF2 P95H/wt); 98.5% in experiment [1] (SRSF2 genotype: SRSF2 wt/wt); 110% in experiment [2] (SRSF2 genotype: SRSF2 P95H/wt); 111% in experiment [2] (SRSF2 genotype: SRSF2 wt/wt); 108% in experiment [3] (SRSF2 genotype: SRSF2 P95H/wt); 107% in experiment [3] (SRSF2 genotype: SRSF2 wt/wt). Moreover, the cell viability in experiment [4] (SRSF2 genotype: P95H/wt) amounted to 101%; in experiment [4] (SRSF2 genotype: wt/wt) it was 103%.
In the case of `Cc1cc(-n2c(=O)[nH]c(=O)n(C)c2=O)ccc1Oc1ccc(SC(F)(F)F)cc1` [Toltrazuril], the cell viability in experiment [1] (SRSF2 genotype: SRSF2 P95H/wt) was 105% and 104%; in experiment [1] (SRSF2 genotype: SRSF2 wt/wt), 103%; in experiment [2] (SRSF2 genotype: SRSF2 P95H/wt), 107%; in experiment [2] (SRSF2 genotype: SRSF2 wt/wt), 109%; in experiment [3] (SRSF2 genotype: SRSF2 P95H/wt), 99.7%; in experiment [3] (SRSF2 genotype: SRSF2 wt/wt), 101%. Also, the cell viability in experiment [4] (SRSF2 genotype: P95H/wt) is 105%; in experiment [4] (SRSF2 genotype: wt/wt), 104%.
With `COc1ccccc1OCC(O)CN1CCN(CC(=O)Nc2c(C)cccc2C)CC1` (stereo not given) [Ranolazine (Ranexa)], the cell viability is 99.1% and 96.1% in experiment [1] (SRSF2 genotype: SRSF2 P95H/wt); 91.9% in experiment [1] (SRSF2 genotype: SRSF2 wt/wt); 96.6% in experiment [2] (SRSF2 genotype: SRSF2 P95H/wt); 102% in experiment [2] (SRSF2 genotype: SRSF2 wt/wt); 97.8% in experiment [3] (SRSF2 genotype: SRSF2 P95H/wt); 99.2% in experiment [3] (SRSF2 genotype: SRSF2 wt/wt). Besides, the figures for the cell viability in experiment [4] (SRSF2 genotype: P95H/wt) and in experiment [4] (SRSF2 genotype: wt/wt) were 94.9% and 102%, respectively.
For the compound `COc1cc(C[C@H](C)[C@H](C)Cc2ccc3c(c2)OCO3)ccc1O` [Anwuligan], the cell viability in experiment [1] (SRSF2 genotype: SRSF2 P95H/wt) was 88.8% and 87%; in experiment [1] (SRSF2 genotype: SRSF2 wt/wt) it was 87.9%; in experiment [2] (SRSF2 genotype: SRSF2 P95H/wt), 87%; in experiment [2] (SRSF2 genotype: SRSF2 wt/wt), 94.9%; in experiment [3] (SRSF2 genotype: SRSF2 P95H/wt) it was 88.3%; in experiment [3] (SRSF2 genotype: SRSF2 wt/wt) it was 83.1%. In addition, the cell viability was determined as 76.8% in experiment [4] (SRSF2 genotype: P95H/wt) and 83.5% in experiment [4] (SRSF2 genotype: wt/wt).
As for `COc1ccc(-c2oc3c(CC=C(C)C)c(O[C@@H]4O[C@H](CO)[C@@H](O)[C@H](O)[C@H]4O)cc(O)c3c(=O)c2O[C@@H]2O[C@@H](C)[C@H](O)[C@@H](O)[C@H]2O)cc1` [Icariin], the cell viability in experiment [1] (SRSF2 genotype: SRSF2 P95H/wt) was 94.5% and 104%; in experiment [1] (SRSF2 genotype: SRSF2 wt/wt), 98.7%; in experiment [2] (SRSF2 genotype: SRSF2 P95H/wt), 98.7%; in experiment [2] (SRSF2 genotype: SRSF2 wt/wt) it was 110%; in experiment [3] (SRSF2 genotype: SRSF2 P95H/wt), 108%; in experiment [3] (SRSF2 genotype: SRSF2 wt/wt), 104%. Moreover, the cell viability was found to be 105% in experiment [4] (SRSF2 genotype: P95H/wt) and 112% in experiment [4] (SRSF2 genotype: wt/wt).
Take `CC1(C)C2CCC1(C)C(O)C2` (single isomer, unassigned; (+)) [(+)-Borneol]: the cell viability is 96.5% and 99.3% in experiment [1] (SRSF2 genotype: SRSF2 P95H/wt); 105% in experiment [1] (SRSF2 genotype: SRSF2 wt/wt); 100% in experiment [2] (SRSF2 genotype: SRSF2 P95H/wt); 106% in experiment [2] (SRSF2 genotype: SRSF2 wt/wt); 101% in experiment [3] (SRSF2 genotype: SRSF2 P95H/wt); 103% in experiment [3] (SRSF2 genotype: SRSF2 wt/wt). Moreover, the cell viability in experiment [4] (SRSF2 genotype: P95H/wt) came to 101%; in experiment [4] (SRSF2 genotype: wt/wt), 98%.
With `CC1(N)CCN(c2cnc(-c3cccc(Cl)c3Cl)c(N)n2)CC1` [SHP099 hydrochloride], the cell viability in experiment [1] (SRSF2 genotype: SRSF2 P95H/wt) was 64.7% and 71.4%; in experiment [1] (SRSF2 genotype: SRSF2 wt/wt) it was 71.9%; in experiment [2] (SRSF2 genotype: SRSF2 P95H/wt) it was 96%; in experiment [2] (SRSF2 genotype: SRSF2 wt/wt) it was 106%; in experiment [3] (SRSF2 genotype: SRSF2 P95H/wt), 29.6%; in experiment [3] (SRSF2 genotype: SRSF2 wt/wt) it was 22.8%. The results for the cell viability in experiment [4] (SRSF2 genotype: P95H/wt) and in experiment [4] (SRSF2 genotype: wt/wt) were 25.4% and 38.7%, respectively.
For the compound `C/C(=C\CO)CCC[C@H](C)CCC[C@H](C)CCCC(C)C` [Phytol], the cell viability in experiment [1] (SRSF2 genotype: SRSF2 P95H/wt) was 97% and 93.1%; in experiment [1] (SRSF2 genotype: SRSF2 wt/wt) it was 96%; in experiment [2] (SRSF2 genotype: SRSF2 P95H/wt) it was 89.1%; in experiment [2] (SRSF2 genotype: SRSF2 wt/wt), 103%; in experiment [3] (SRSF2 genotype: SRSF2 P95H/wt), 85.5%; in experiment [3] (SRSF2 genotype: SRSF2 wt/wt) it was 92.6%. The cell viability in experiment [4] (SRSF2 genotype: P95H/wt) came to 80.5%; in experiment [4] (SRSF2 genotype: wt/wt), 82.6%.
As to `CCCCCCCCCCCCCCCCCCCC(=O)O` [Arachidic acid], the cell viability in experiment [1] (SRSF2 genotype: SRSF2 P95H/wt) is 95.7% and 93.1%; in experiment [1] (SRSF2 genotype: SRSF2 wt/wt), 98.9%; in experiment [2] (SRSF2 genotype: SRSF2 P95H/wt) it was 96%; in experiment [2] (SRSF2 genotype: SRSF2 wt/wt), 96.3%; in experiment [3] (SRSF2 genotype: SRSF2 P95H/wt) it was 96.1%; in experiment [3] (SRSF2 genotype: SRSF2 wt/wt), 103%. The cell viability in experiment [4] (SRSF2 genotype: P95H/wt) was 103%; in experiment [4] (SRSF2 genotype: wt/wt), 109%.
